± gives the standard deviation of the averaged measurements. Over roughly 33,000 sequences, “E-score (rank enrichment, -0.5 to 0.5)” has its median near -0.0028; the highest 2% begin near 0.23. This excerpt belongs to a sample that is enriched for the highest values.
What follows are sequences tested on 2Sb-muMax20 (muMax20 with two 1,3-bis(methyl)benzene Cys staples, A13C/A17C and Q88C/A92C, C-terminal Lys) (assay: PBM 8-mer E-score (E-score (rank enrichment, -0.5 to 0.5)); higher = stronger preferential binding).
Experimental: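 Protein binding microarray (universal PBM chip covering all 10-mers in fixed probe flanks) with chemically synthesized human Max(13-93) bHLH-LZ analogs (not full-length Max) bearing noncanonical residues (hArg, Tha, Aib, Nle at 65) and aromatic Cys staples. Read-out per 8-mer (and its reverse complement): E-score (rank-based enrichment, -0.5 to 0.5) and Z-score of median probe intensity.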

Row | Sequence | PBM 8-mer E-score
1 | AAATACAA | 0.0975 ± 0.074
2 | AACGGTGG | -0.0485 ± 0.0095
3 | GAAATTTC | 0.245 ± 0.17
4 | ACCCAAGT | 0.282 ± 0.052
5 | ATGGCCGA | -0.0989 ± 0.12
6 | CCAAGAAC | 0.098 ± 0.03
7 | ACCCCGAT | 0.136 ± 0.042
8 | AATGGTGG | 0.0724 ± 0.034
9 | ATACAACG | 0.252 ± 0.027
10 | ATCGCTAC | -0.0426 ± 0.015
11 | TATATGAA | 0.159 ± 0.022
12 | CTCTACTA | 0.168 ± 0.024
13 | GGGGGTAA | -0.0157 ± 0.073
14 | GCACCCCC | -0.265 ± 0.028
15 | GACAGGGA | -0.156 ± 0.072
16 | AGAGCAAA | -0.124 ± 0.036
17 | GCATATGC | 0.259 ± 0.011
18 | TGTGCACA | -0.0483 ± 0.071
19 | TAGCTACA | 0.0611 ± 0.017
20 | ACATATCA | 0.2689 ± 0.00057
21 | GAAATACA | -0.0423 ± 0.015
22 | ATTCATTA | 0.114 ± 0.012
23 | CTGTAGAA | 0.0722 ± 0.0078
24 | AGCGTATG | 0.0491 ± 0.018
25 | AATATTCT | 0.133 ± 0.011

Row | Sequence | PBM 8-mer E-score
26 | AGCGACCG | -0.22 ± 0.0069
27 | CACGTGCA | 0.417 ± 0.026
28 | AGCTTCTA | -0.0235 ± 0.043
29 | ACTACCCC | 0.214 ± 0.047
30 | GTATTACA | 0.253 ± 0.024
31 | TCACGTGA | 0.439 ± 0.033
32 | CATCATAA | 0.142 ± 0.0093
33 | GCACAACC | -0.2359 ± 0.0019
34 | AATTTGGG | 0.29 ± 0.015
35 | ATACAACC | -0.0388 ± 0.043
36 | ACTTCTCT | -0.115 ± 0.094
37 | CGAGAGCA | -0.0422 ± 0.048
38 | ATCACGTC | 0.0586 ± 0.042
39 | CTTTTGTA | 0.136 ± 0.035
40 | CCGATTGA | -0.00849 ± 0.0099
41 | ATTATAAG | 0.205 ± 0.057
42 | GTTGTCTA | -0.0541 ± 0.029
43 | CTAGTAAA | 0.11 ± 0.069
44 | AGACGTGA | 0.0177 ± 0.032
45 | ATTGGGAA | 0.192 ± 0.0077
46 | GGGCGACC | -0.0448 ± 0.029
47 | AGCCATAA | 0.0405 ± 0.0087
48 | CTAACTAA | 0.0585 ± 0.065
49 | CATATGCG | 0.192 ± 0.0076
50 | AATTGTAA | 0.165 ± 0.011

Row | Sequence | PBM 8-mer E-score
51 | CCTTCACA | 0.298 ± 0.014
52 | TAAGGCGA | 0.0332 ± 0.024
53 | AAGCGCTT | 0.309 ± 0.011
54 | ATCAATTC | 0.0558 ± 0.082
55 | CAGCCTCG | -0.0714 ± 0.034
56 | AACACGTA | 0.112 ± 0.046
57 | AACATGGA | -0.00271 ± 0.005
58 | ATGATCAG | -0.0255 ± 0.099
59 | CAACACGC | 0.161 ± 0.065
60 | AATTGGCT | 0.131 ± 0.011
61 | CGCCGGAG | -0.226 ± 0.023
62 | AGAGTACT | 0.0199 ± 0.063
63 | GTAATAGA | 0.253 ± 0.0043
64 | GATGGCAC | 0.03519 ± 8.5e-05
65 | ATTAACTC | 0.136 ± 0.005
66 | GAAACAAA | 0.301 ± 0.065
67 | CGATATAG | 0.00229 ± 0.039
68 | TATATATA | 0.326 ± 0.048
69 | AAGTGGGC | 0.0223 ± 0.023
70 | CCCAACTA | 0.242 ± 0.0045
71 | CCACGTGG | 0.46 ± 0.0066
72 | ACTATATG | 0.143 ± 0.052
73 | ATATGGCG | 0.123 ± 0.007
74 | CTACCCAA | 0.085 ± 0.019
75 | GCTATATA | 0.173 ± 0.019

Row | Sequence | PBM 8-mer E-score
76 | CATAACCA | 0.16 ± 0.018
77 | ACACGGGT | -0.046 ± 0.012
78 | AACTGAGG | -0.066 ± 0.0013
79 | GAGTGCAC | -0.0155 ± 0.11
80 | AGTCGCAT | 0.00112 ± 0.0029
81 | AAATAACG | 0.273 ± 0.017
82 | ACTGAAAA | 0.0674 ± 0.026
83 | CTTGGAAC | 0.128 ± 0.018
84 | TGAATGCA | 0.167 ± 0.015
85 | GTGCCGCA | -0.0229 ± 0.078
86 | GAAACATA | 0.268 ± 0.048
87 | CAGCTCAG | -0.0712 ± 0.0083
88 | CAATAATA | 0.233 ± 0.066
89 | GATGCGAC | 0.0229 ± 0.095
90 | CGTATAAG | 0.0878 ± 0.037
91 | ATATTCAT | 0.238 ± 0.022
92 | TCCATTAA | -0.0453 ± 0.043
93 | ATATCGAA | 0.0967 ± 0.018
94 | AACATTAC | 0.17 ± 0.015
95 | CGGACTAG | -0.0898 ± 0.0032
96 | TAGTGGGA | 0.038 ± 0.0028
97 | AAATATAC | 0.138 ± 0.019
98 | AGGGCGGC | -0.161 ± 0.057
99 | GTACAACA | 0.159 ± 0.0065
100 | GGTATCTA | 0.0221 ± 0.013

Row | Sequence | PBM 8-mer E-score
101 | AAGACCGT | -0.244 ± 0.028
102 | ACCCATAC | 0.119 ± 0.051
103 | AAAGTACT | 0.136 ± 0.092
104 | ACACCCAC | 0.2 ± 0.028
105 | ACGCACAT | 0.235 ± 0.024
106 | CTCCCACA | 0.119 ± 0.064
107 | ACCACGTG | 0.432 ± 0.025
108 | ATAAGAAA | 0.144 ± 0.013
109 | TCCCCTAA | 0.196 ± 0.03
110 | AATGAGAA | -0.0163 ± 0.03
111 | CTAAGTGA | -0.204 ± 0.046
112 | ATTGTTGC | 0.00699 ± 0.061
113 | TATCTTGA | 0.163 ± 0.012
114 | ACCACGCA | -0.0882 ± 0.019
115 | AATGATAA | 0.0436 ± 0.05
116 | AGCAGATC | -0.143 ± 0.068
117 | AGGGAAAC | 0.00477 ± 0.00053
118 | ATTACGAG | 0.164 ± 0.013
119 | AAGATCTG | 0.0847 ± 0.069
120 | CACATACA | 0.0172 ± 0.022
121 | CTAACCGC | -0.0848 ± 0.018
122 | CAATAACA | 0.232 ± 0.0098
123 | GACGTATA | 0.0136 ± 0.0084
124 | ACGCACAG | -0.146 ± 0.017
125 | AGTATACA | 0.135 ± 0.025

Row | Sequence | PBM 8-mer E-score
126 | CGATTGCA | -0.00806 ± 0.061
127 | CCATCATA | 0.155 ± 0.017
128 | CCATGGGA | 0.123 ± 0.019
129 | AGTTAATC | 0.0432 ± 0.046
130 | CAGGGGCA | 0.0503 ± 0.027
131 | GTTATTAA | 0.0581 ± 0.1
132 | ATAAATAC | 0.288 ± 0.028
133 | AATATGGG | 0.178 ± 0.024
134 | GATTAATA | 0.258 ± 0.041
135 | ATAATTTA | 0.235 ± 0.015
136 | CCGACGGC | -0.2 ± 0.038
137 | CAACTTGC | -0.1303 ± 0.0012
138 | CCAGTAGA | -0.0423 ± 0.068
139 | AAATCACA | 0.199 ± 0.0051
140 | ATAATGGG | 0.238 ± 0.034
141 | GCCCCACC | 0.289 ± 0.051
142 | GTATATAA | 0.119 ± 0.015
143 | GCCCCACA | 0.156 ± 0.1
144 | GCACGGTA | -0.226 ± 0.0061
145 | CGTATACA | 0.0906 ± 0.018
146 | ATCCAAGG | -0.161 ± 0.034
147 | GCATGTGA | 0.159 ± 0.02
148 | ACGTGTAG | -0.0126 ± 0.035
149 | AATTTGAT | -0.0177 ± 0.068
150 | CTAAGGGC | -0.156 ± 0.055

Row | Sequence | PBM 8-mer E-score
151 | ACTATAAG | 0.0622 ± 0.044
152 | GGAATGCC | -0.081 ± 0.011
153 | TGTTATAA | 0.261 ± 0.021
154 | ACCCAAAT | 0.277 ± 0.028
155 | CACGAGAA | -0.0119 ± 0.064
156 | ATTGATGG | 0.254 ± 0.0094
157 | ATTATACA | 0.0477 ± 0.0088
158 | TAATGCTA | 0.231 ± 0.044
159 | CGTAACAG | 0.177 ± 0.013
160 | AATGCGCT | 0.0765 ± 0.063
161 | AACCCCAA | 0.331 ± 0.019
162 | AAGGCCCG | -0.159 ± 0.055
163 | ACCCATAG | 0.0412 ± 0.039
164 | AAGAGGGC | 0.0019 ± 0.0019
165 | ATACAAAA | 0.296 ± 0.014
166 | CCCCCTCC | -0.0384 ± 0.17
167 | ACCGCCAC | -0.106 ± 0.0018
168 | ATCACGCC | 0.0526 ± 0.033
169 | CGAATTAA | 0.00973 ± 0.029
170 | TATATAAA | 0.177 ± 0.052
171 | GTCGAGAC | 0.0609 ± 0.045
172 | AATGGCGT | 0.0723 ± 0.025
173 | CCCACCCA | 0.387 ± 0.029

Reference: the supplement of paper PMC12636033
